The record followed here is the supplement of paper PMC6555819.

In one assay the test system is PPARg:RXRa IVT, anti-PPARg (NR concentration 270 nM, RXRa partner concentration 90 nM). Put plainly: PBM binding z-score (relative to random genomic background probes); higher = stronger binding; sequences stand for … in GC…GCGATTGACAGCGTAGAATGAAGG
The method in brief:
(§1)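 For binding z-scores, the reference was random background probes on custom Agilent 4×180K protein-binding microarrays. These arrays were incubated 1 h with ligand-free nuclear receptor dimers in PBS pH 7.4, 2% milk, 0.02% Triton X-100, 1 mM DTT, 0.2 mg/mL BSA and 0.4 mg/ml salmon testes DNA. Fluorescence was scanned after antibody detection of each partner (one per run) and regression-normalized.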
Take ATCGCAAGGTCGACGAGGTGAGTATACACCGTTT: the PBM binding z-score turned out to be 1.1.
On the same count and under the same terms, with GCTAGTTGGTCAGTAAAAGGTCACACCCCGGTCG the figure was 2.91.
Regarding ACTAGAAGGCCAAGTTTGGGTCACTCAAACAAAG, the PBM binding z-score worked out at 1.25.
For the sequence TATACAGGGTCAAAGTCCAGAGTACGAATGTCGA, the PBM binding z-score came out at 4.52.
Same read-out and setting: with GCTGCTAGGTCAGGTTGATCAGCTAACGGGTACG the figure was 2.17.
On the same count and under the same terms, with TCATATGGGTAATACAGGTGAAAGTCGGCATCTA the figure was 2.88; with ACTAGCAGGTCAAGTTTGGGTCACTCAAACAAAG, 4.73; with TCTATTAGTTGAAGGCCAACCGACGAGTCCGTTT, 0.522.
Same read-out and setting: with TTACCAAGGTGAAAGGTTGTTGATGCACGCCTTG the figure was 4.17; with CGAACTCGGTCATCCAGGACAGTGAATACATTGA, 2.52.
TCATAGAGGTAAAAGGTGAAAGTCGGTGTGGTAA: the PBM binding z-score amounted to 3.24.
TTACCAAGGTGAGCTGAGGTCGTTGAACCAACTC yielded a PBM binding z-score of 1.83.
TAGCCTAGGTCATTGGGCCAGTATCGTACGCATC registered a PBM binding z-score of 3.95.
Same read-out and setting: with AGAACTAGGGCAATGAGTTGATAGCACGGGTGGC the figure was 6.72; with CCTACTGGACCATTCAGAGGTCATTGATCATATG, 1.98; with CGTCCAAGGTCAAAGGACAGTGAAGAGATGACGG, 3.71.
On the same count and under the same terms, the result for CGTCAAAGATCAACTAAGGTAACGTAAAGCACGC reads 0.5.
For the sequence TAGCCTAGGTCATGTGCCAGTATACCACGCGAAC, the PBM binding z-score came out at 3.01.
Same read-out and setting: the result for TCATATAGGTAAACGCTAGGTGAAAGTCCGATCT reads 3.57.
Same read-out and setting: with CCGACTGGGGCATAAGGATACCATAAGCCAGCCC the figure was 1.93; with AATACAGGGTCATTGTAGGCCAGAGTACGCACAG, 4.77.
The same measure, in the same setting: with ATAGAAAGGTCGAGGTGAGTATAGAGAAAGGGAA the figure was 1.99; with ATCTCTAGGTCAAGATAGTTCAGTGAATGCAAAT, 6.47; with ATACCAAGGTGATCGTGAAGTCGTTGATACTAAC, 1.26.
AACTCTAGGTAACCAAGTTCAGTGAATGCCGAAC: the PBM binding z-score was 2.39.
On the same count and under the same terms, the result for CCTGCTAGGTCACGGTCAGCTAATCTACAGTATG reads 5.12; that for ATATGTAGGTTATGGGTCATTCAGGTTGGTTCGC, 7.26.
Still for that read-out and setting: the result for TTATCAAGGTGAGCTGAGGTCGTTGATCCAACTC reads 2.79.
The same measure, in the same setting: with ATCTCTAGGTAAGGTTCAGTGAAAGATCGATAGA the figure was 1.27; with TGAATGAGGTTAAAGATCTGGGAACGTGGCGTCG, 2.86.
Consider CGTCAAAGTACAACTAAGGTAACGTAAAGCACGC, for which the PBM binding z-score came out at 0.863.
On the same count and under the same terms, the result for CAAACTAGGTCAGAACAGGACAGTGAAGGATGAT reads 7.34.
The same measure, in the same setting: with GTACCAAGGTGAATAGGGCGTTGATGAGTAGGCG the figure was 2.39.
Same read-out and setting: with AGAATGATGTTATACGTAGATCAGGGAAGAAAGT the figure was -0.0838; with CCTCGGAGGGCAACAGGAGGTCAGAGCTGCCAGA, 1.54.
For the sequence CCAGCCAGGTGAAAGGTAACTCAGTCTGGTACGC, the PBM binding z-score was 3.85.
The same measure, in the same setting: the result for CTAGAAAGGTCGTGCTCAGGTGAGTATACCAAAC reads 1.62; that for ATATGTAGGTTACATCCGGGTCATTCAGGCTATG, 7.11; that for CCTAGCAGGCCAATTTGGGTCACTCAAGGCTTGA, 2.91.
As to CCTGCTAGGTCATGGTCAGATAATCTACAGTATG, the PBM binding z-score came to 3.84.

The next assay has as its system PPARg DBDmut:RXRa IVT, anti-PPARg (DBD mutation: PPARg1 K132A/R137A, NR concentration 270 nM, RXRa partner concentration 90 nM). Described as above. The method in brief:
as §1
ATCGCAAGGTCGACGAGGTGAGTATACACCGTTT displayed a PBM binding z-score of 0.104.
Sequence GCTAGTTGGTCAGTAAAAGGTCACACCCCGGTCG showed a PBM binding z-score of -0.641.
On the same count and under the same terms, with ACTAGAAGGCCAAGTTTGGGTCACTCAAACAAAG the figure was -0.516; with TATACAGGGTCAAAGTCCAGAGTACGAATGTCGA, 3.19; with GCTGCTAGGTCAGGTTGATCAGCTAACGGGTACG, -1.1.
On the same count and under the same terms, the result for TCATATGGGTAATACAGGTGAAAGTCGGCATCTA reads 1.3; that for ACTAGCAGGTCAAGTTTGGGTCACTCAAACAAAG, 0.847.
Still for that read-out and setting: the result for TCTATTAGTTGAAGGCCAACCGACGAGTCCGTTT reads 0.431; that for TTACCAAGGTGAAAGGTTGTTGATGCACGCCTTG, 0.253.
In turn, CGAACTCGGTCATCCAGGACAGTGAATACATTGA yielded a PBM binding z-score of 0.285.
Same read-out and setting: the result for TCATAGAGGTAAAAGGTGAAAGTCGGTGTGGTAA reads 0.0344; that for TTACCAAGGTGAGCTGAGGTCGTTGAACCAACTC, -0.507.
For the sequence TAGCCTAGGTCATTGGGCCAGTATCGTACGCATC, the PBM binding z-score is 0.593.
On the same count and under the same terms, with AGAACTAGGGCAATGAGTTGATAGCACGGGTGGC the figure was 1.02; with CCTACTGGACCATTCAGAGGTCATTGATCATATG, 0.483; with CGTCCAAGGTCAAAGGACAGTGAAGAGATGACGG, 1.49.
In the case of CGTCAAAGATCAACTAAGGTAACGTAAAGCACGC, the PBM binding z-score worked out at 0.6.
Still for that read-out and setting: with TAGCCTAGGTCATGTGCCAGTATACCACGCGAAC the figure was 0.0994; with TCATATAGGTAAACGCTAGGTGAAAGTCCGATCT, 1.38; with CCGACTGGGGCATAAGGATACCATAAGCCAGCCC, -0.873.
Same read-out and setting: with AATACAGGGTCATTGTAGGCCAGAGTACGCACAG the figure was 1.99; with ATAGAAAGGTCGAGGTGAGTATAGAGAAAGGGAA, 1.74; with ATCTCTAGGTCAAGATAGTTCAGTGAATGCAAAT, 1.92.
The sequence ATACCAAGGTGATCGTGAAGTCGTTGATACTAAC came in with a PBM binding z-score of 0.643.
Same read-out and setting: the result for AACTCTAGGTAACCAAGTTCAGTGAATGCCGAAC reads -0.137.
On the same count and under the same terms, with CCTGCTAGGTCACGGTCAGCTAATCTACAGTATG the figure was 1.07; with ATATGTAGGTTATGGGTCATTCAGGTTGGTTCGC, 2.55; with TTATCAAGGTGAGCTGAGGTCGTTGATCCAACTC, 0.246.
The sequence ATCTCTAGGTAAGGTTCAGTGAAAGATCGATAGA displayed a PBM binding z-score of 1.88.
TGAATGAGGTTAAAGATCTGGGAACGTGGCGTCG had a PBM binding z-score of 1.17.
On the same count and under the same terms, the result for CGTCAAAGTACAACTAAGGTAACGTAAAGCACGC reads -0.144; that for CAAACTAGGTCAGAACAGGACAGTGAAGGATGAT, 4.2; that for GTACCAAGGTGAATAGGGCGTTGATGAGTAGGCG, 0.11.
In turn, AGAATGATGTTATACGTAGATCAGGGAAGAAAGT showed a PBM binding z-score of 1.57.
On to CCTCGGAGGGCAACAGGAGGTCAGAGCTGCCAGA, for which the PBM binding z-score is -1.74.
The same measure, in the same setting: with CCAGCCAGGTGAAAGGTAACTCAGTCTGGTACGC the figure was -0.331.
The same measure, in the same setting: with CTAGAAAGGTCGTGCTCAGGTGAGTATACCAAAC the figure was -0.0853.
On the same count and under the same terms, with ATATGTAGGTTACATCCGGGTCATTCAGGCTATG the figure was 2.58; with CCTAGCAGGCCAATTTGGGTCACTCAAGGCTTGA, -1.03.
In the case of CCTGCTAGGTCATGGTCAGATAATCTACAGTATG, the PBM binding z-score was found to be 0.574.
